Test results reported in PubChem BioAssay AID1159580 (chemical genetic matrix, 2015).
In all, about 5,500 compounds went through this assay and about 2,000 (36%) were called active. Another 18% or so got no clear call; they are omitted. Cut-off read from the data, not from the text of the source: active = normalized growth mostly below about 0.91 (no sharp cut-off); inconclusive = no clear call, values can overlap the other calls; inactive = mostly above about 0.92. Some of the results follow.

Assay: chemical genetic growth profiling, strain panel (AID 1159580);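 note: tested at 20 µM; growth read once vehicle control cultures reached saturation at 30 °C; 1 = growth at the plate median or of vehicle wells; lower values mean less growth of the strain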
Details: S. cerevisiae deletion strains, growth OD

Measured: normalized growth

O=P1(NCCCl)OCCCN1CCCl (stereo not given)
inactive: locus YAL021C, strain ccr4, active compounds read low 0.964 | locus YAL026C, strain drs2, active compounds read low 0.991 | locus YAL030W, strain snc1, active compounds read low 0.992 | locus YBL061C, strain skt5, active compounds read low 0.993 | locus YBR009C, strain hhf1, active compounds read low 1.01 | locus YBR023C, strain chs3, active compounds read low 0.987 | locus YBR171W, strain sec66, active compounds read low 0.98 | locus YBR231C, strain swc5, active compounds read low 1 | locus YBR279W, strain paf1, active compounds read low 0.997 | locus YCL011C, strain gbp2, active compounds read low 0.975 | locus YCL016C, strain dcc1, active compounds read low 0.992 | locus YCL061C, strain MRC1, active compounds read low 0.987 | locus YCL069W, strain vba3, active compounds read low 0.989 | locus YCR088W, strain abp1, active compounds read low 0.971 | locus YDL005C, strain med2, active compounds read low 0.995 | locus YDL040C, strain nat1, active compounds read low 0.987 | locus YDR001C, strain nth1, active compounds read low 0.985 | locus YDR069C, strain doa4, active compounds read low 0.995 | locus YDR137W, strain rgp1, active compounds read low 0.988 | locus YDR159W, strain sac3, active compounds read low 0.982 | locus YDR195W, strain ref2 0.985 | locus YDR297W, strain sur2, active compounds read low 0.99 | locus YDR334W, strain swr1, active compounds read low 0.969 | locus YDR335W, strain msn5, active compounds read low 0.976 | locus YDR392W, strain spt3, active compounds read low 1.01 | locus YEL003W, strain gim4, active compounds read low 0.983 | locus YEL037C, strain rad23, active compounds read low 0.95 | locus YEL061C, strain CIN8 (second series), active compounds read low 0.977 | locus YER015W, strain faa2, active compounds read low 0.99 | locus YER016W, strain bim1, active compounds read low 0.986 | locus YER111C, strain swi4, active compounds read low 1 | locus YER155C, strain BEM2 (second series), active compounds read low 1.01 | locus YFR010W, strain ubp6, active compounds read low 0.96 | locus YGL167C, strain pmr1, active compounds read low 0.992 | locus YGL173C, strain kem1, active compounds read low 0.984 | locus YGL227W, strain vid30, active compounds read low 0.993 | locus YGL240W, strain doc1, active compounds read low 1.02 | locus YGL253W, strain hxk2, active compounds read low 0.986 | locus YHR013C, strain ard1, active compounds read low 0.996 | locus YHR027C, strain rpn1, active compounds read low 0.981 | locus YHR030C, strain SLT2, active compounds read low 0.967 | locus YHR079C, strain IRE1, active compounds read low 0.971 | locus YHR142W, strain chs7, active compounds read low 0.943 | locus YJL092W, strain hpr5, active compounds read low 0.975 | locus YJL095W, strain BCK1 (second series), active compounds read low 0.995 | locus YJL095W, strain BCK1, active compounds read low 0.989 | locus YJL115W, strain asf1, active compounds read low 0.971 | locus YJL129C, strain trk1, active compounds read low 0.97 | locus YJL154C, strain vps35, active compounds read low 0.992 | locus YJL164C, strain tpk1, active compounds read low 0.979 | locus YJL166W, strain qcr8, active compounds read low 0.998 | locus YJL187C, strain SWE1, active compounds read low 0.99 | locus YJR066W, strain TOR1, active compounds read low 0.921 | locus YKL160W, strain elf1, active compounds read low 0.986 | locus YKR026C, strain gcn3, active compounds read low 0.971 | locus YKR091W, strain srl3, active compounds read low 0.99 | locus YLL001W, strain dnm1, active compounds read low 0.968 | locus YLL026W, active compounds read low 1 | locus YLL041C, strain sdh2, active compounds read low 0.987 | locus YLR027C, strain aat2, active compounds read low 0.988 | locus YLR113W, strain HOG1, active compounds read low 1 | locus YLR221C, strain rsa3, active compounds read low 0.981 | locus YLR258W, strain gsy2, active compounds read low 0.996 | locus YLR262C, strain YPT6 (second series), active compounds read low 1.01 | locus YLR320W, strain mms22, active compounds read low 1.01 | locus YLR342W, strain FKS1, active compounds read low 0.99 | locus YLR357W, strain rsc2, active compounds read low 0.991 | locus YLR370C, strain arc18, active compounds read low 0.986 | locus YLR384C, strain iki3, active compounds read low 0.981 | locus YML120C, strain ndi1, active compounds read low 0.968 | locus YMR058W, strain fet3, active compounds read low 0.982 | locus YMR125W, strain sto1, active compounds read low 0.992 | locus YMR129W, active compounds read low 0.983 | locus YMR205C, strain PFK2, active compounds read low 1.01 | locus YMR231W, strain pep5, active compounds read low 0.992 | locus YNL071W, strain lat1, active compounds read low 0.996 | locus YNL183C, strain NPR1, active compounds read low 0.93 | locus YNL209W, strain ssb2, active compounds read low 0.991 | locus YNL248C, strain rpa49, active compounds read low 0.946 | locus YNL322C, strain KRE1 (second series), active compounds read low 0.986 | locus YNR049C, strain mso1, active compounds read low 0.985 | locus YOR001W, strain rrp6, active compounds read low 0.973 | locus YOR070C, strain gyp1, active compounds read low 0.993 | locus YOR080W, strain dia2, active compounds read low 0.987 | locus YOR083W, strain WHI5, active compounds read low 0.981 | locus YOR106W, strain vam3, active compounds read low 0.982 | locus YOR231W, strain MKK1, active compounds read low 0.968 | locus YOR265W, strain rbl2, active compounds read low 0.99 | locus YOR270C, strain vph1, active compounds read low 0.922 | locus YOR290C, strain snf2, active compounds read low 0.994 | locus YPL051W, strain arl3, active compounds read low 0.999 | locus YPL078C, strain atp4, active compounds read low 0.978 | locus YPL106C, strain sse1, active compounds read low 0.997 | locus YPL240C, strain hsp82, active compounds read low 0.986 | locus YPL256C, strain CLN2, active compounds read low 0.95
